# Assay outcomes deposited in PubChem BioAssay by several laboratories.
# SRC1 inh – inhibitors of human steroid receptor coactivator 1 (SRC1). AID 588354. actives 0.12% (n = 360,000). HEK293 GAL4-SRC1 luciferase reporter, luminescence. inhibition, % at 3.6 µM;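 active means inhibition above the campaign mean plus 3 SD, with each screening campaign given its own cutoff, cut at about 60% in these data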;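 further: 0% = DMSO treated cells and 100% = gossypol at 36 µM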
# LRH-1 inv ag – NR5A2 inverse agonism in reporter assay | inhibition, % at 3.6 µM | actives 0.13% (n = 360,000) | AID 602396 | HEK293T StAR-luciferase reporter, LRH-1 transfected, 24 h;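 active means inhibition above the mean inhibition of all tested compounds plus 3 SD, cut at about 73% in these data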;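 further: 0% = DMSO wells and 100% = reporter-only cells lacking LRH-1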
# Target sequence (O00482 whole entry, looked up): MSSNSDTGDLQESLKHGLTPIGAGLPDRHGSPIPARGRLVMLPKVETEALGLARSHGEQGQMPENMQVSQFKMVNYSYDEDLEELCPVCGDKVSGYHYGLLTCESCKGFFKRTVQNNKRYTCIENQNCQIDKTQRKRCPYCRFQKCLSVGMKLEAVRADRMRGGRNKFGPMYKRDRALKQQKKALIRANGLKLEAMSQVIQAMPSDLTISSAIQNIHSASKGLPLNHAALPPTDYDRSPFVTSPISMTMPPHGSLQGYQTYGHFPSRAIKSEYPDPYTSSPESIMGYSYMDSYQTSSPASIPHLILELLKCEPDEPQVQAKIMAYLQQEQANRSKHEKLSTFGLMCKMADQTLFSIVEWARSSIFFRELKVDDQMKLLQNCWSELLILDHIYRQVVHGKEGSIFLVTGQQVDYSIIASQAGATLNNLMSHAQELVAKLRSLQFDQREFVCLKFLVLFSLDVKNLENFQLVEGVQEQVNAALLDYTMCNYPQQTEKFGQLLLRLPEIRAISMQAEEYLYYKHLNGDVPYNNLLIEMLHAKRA
# EBV LMP1 NFkB – inhibitors of Epstein-Barr LMP1-induced NF-kappaB reporter | LMP1-induced NF-kappaB luciferase reporter cells, luminescence | inhibition, % at 12.5 µM | actives 0.69% (n = 350,000); in the data active means inhibition above about 41%;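 further: 0% = neutral control wells and 100% = reference inhibitor control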
# SRC3 inh – human NCOA3 inhibition. Q9Y6Q9. HEK293 GAL4-SRC3 luciferase reporter, luminescence. inhibition, % at 3.6 µM. actives 0.17% (n = 360,000). AID 588352;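 active means inhibition above a per-campaign cutoff, the mean of all compounds plus 3 SD, cut at about 60% in these data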;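 further: 0% = DMSO-treated cells and 100% = gossypol-treated cells at 36 µM; higher means less SRC3-driven luciferase light from the GAL4 reporter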
# SRC2 inh – inhibits human steroid receptor coactivator 2. Q15596. HEK293 GAL4-SRC2 luciferase reporter, luminescence. inhibition, % at 9 µM. actives 0.17% (n = 370,000). AID 651957;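 active means inhibition above the mean inhibition of all tested compounds plus 3 SD, set per campaign, cut at about 52% in these data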;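 further: 0% = DMSO treated cells and 100% = cells given Gossypol at 36 µM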
# Shn3 inh set2 – inhibitors of Schnurri-3 3'UTR reporter in osteoblasts | Clone20 osteoblast Shn3 3'UTR firefly luciferase, 24 h | actives 0.52% (n = 360,000) | inhibition, % at 12.5 µM;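 active means mean inhibition of at least 75% with every replicate also reaching 75%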;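 further: 0% = median of neutral control wells and 100% = pilot-screen positive control compound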
# The depositor's hits bear a star; i = inactive; ? = inconclusive; · = not tested or not shown. Hits are enriched below; roughly 1.2% of the tested compounds scored in any of these assays.
SMILES,SRC1 inh,LRH-1 inv ag,EBV LMP1 NFkB,SRC3 inh,SRC2 inh,Shn3 inh set2
C/C(=N\NC(=O)c1cccc(Br)c1)c1ccccn1,-30,-78,71*,-29,-34,?
CC(=O)c1ccc(NC(=O)C(C)OC(=O)/C=C/c2ccco2)cc1 (stereo unspecified),-2,-3,-3,-9,20,88*
COc1ccc(-[n+]2c(C)cc(/C=C3\Sc4ccccc4N3C)cc2C)cc1,71*,98*,-7,75*,-89,88*
O=C(OC12CCCN(C1)/C(=C/c1cccc(Cl)c1)C2)c1ccco1 (stereo unspecified),·,·,·,·,4,·
COCC(=O)N1CCC(C(=O)NC2CCCc3ccccc32)CC1 (stereo unspecified),·,·,·,·,-29,·
CC(Sc1cnc2ccccc2n1)C(=O)O (stereo unspecified),-6,17,-12,20,8,-18
Cc1ccc(NS(=O)(=O)c2ccc(-c3cnc(C4CC4)o3)cc2)cc1,-11,23,9,9,-22,31
Cc1nnc(NC(=O)c2c(F)cccc2F)s1,12,12,53*,-2,23,-14
O=C(Nc1ccc(-c2nc3ccccc3s2)cc1)C1=COCCO1,-49,-87,72*,-59,-20,70
CCN(CC)Cc1c(O)ccc2occ(C(=O)c3ccc(OC)cc3)c12,13,4,4,3,-28,-1
CN(C)c1ccc(-c2nc3ccccc3n2C)cc1,-59,-118,50*,-56,8,9
COc1ccc2c(c1)/C(=C\c1cccc(/C=C3/C(=O)Nc4ccc(OC)cc43)n1)C(=O)N2,3,22,89*,19,55*,96*
O=[N+]([O-])c1ccc(O)c(-c2cc(C(F)(F)F)nc(-c3ccccc3)n2)c1,-16,0,35,-4,12,90*
Cc1ccc(C(=O)NCCc2cccs2)cc1,-26,-141,64*,-11,16,38
O=C(COCc1ccccc1)N1CC[C@H]2[C@H](CCCN2Cc2ccc(F)cc2)C1,·,·,·,·,18,·
CN(C)C(=O)C[C@H]1C[C@@H]2c3cc(NC(=O)NC4CCCC4)ccc3O[C@@H]2[C@@H](CO)O1,·,·,·,·,-1,·
CC(=O)Nc1ccc(Cl)c(C(N)=O)c1,-16,-11,-8,10,-5,-21
Cc1ccc(C(=O)N/C(=C\c2ccc3c(c2)OCO3)C(=O)N2CCOCC2)cc1,9,-5,3,10,-2,0
CCCC(=O)NC(c1ccc(N(C)C)cc1)c1c(O)ccc2ccccc12 (stereo unspecified),2,8,-6,5,23,-3
Nc1nc(N)nc(-c2cc(O)ccc2O)n1,71*,54,20,59,39,-25
Cc1cc(C)c(S(=O)(=O)/N=C2/C=C(Sc3ncn[nH]3)C(=O)c3ccccc32)cc1C,36,64,-2,71*,62*,94*
CC(C)=CCc1cc([C@@H]2COc3c(ccc4c3C=CC(C)(C)O4)C2)c(O)cc1O,-9,14,17,10,11,92*
S=C(Nc1ccccc1)Nc1ccc(OCc2ccc(Cl)cc2Cl)cc1,55,50,77*,60,82*,85*
O=C(CSc1nc2ccccc2c(=O)n1CCCN1CCOCC1)Nc1ccc(Br)cc1,12,33,49*,-7,-12,3
O=C(Nc1ccc2nc3n(c(=O)c2c1)CCCCC3)c1c(F)ccc([N+](=O)[O-])c1F,-156,4,80*,0,71*,99*
SMILES,SRC1 inh,LRH-1 inv ag,EBV LMP1 NFkB,SRC3 inh,SRC2 inh,Shn3 inh set2
S=C(NCC1CCCCC1)Nc1ccc(Oc2ccccc2)cc1,-28,-3,48*,-3,12,26
Cc1ccc(Sc2cnc3ccccc3n2)cc1,-73,-60,56*,-90,-52,-105
COC(=O)[C@]12C[C@H](CC(=O)NCCCN3CCCC3=O)C(=O)N(Cc3ccc4c(c3)OCO4)C1=C[C@H](COCc1ccccc1)O[C@@H]2C,·,·,·,·,11,·
NC(=O)c1c(N)[nH]c(C(=O)c2ccccc2)c1-c1ccccc1,·,·,·,·,18,·
CC(=O)Nc1ccc(C=NNC(=O)CCCC(=O)NN=Cc2ccc(NC(C)=O)cc2)cc1,6,-12,81*,11,7,-14
CCN(CC)c1ccc(/C=N/NC(=O)CNC(=O)C2COc3ccccc3O2)c(O)c1 (stereo unspecified),27,18,7,38,22,90*
O=C(NCCCN1CCOCC1)c1cc(-c2ccc(Cl)c(Cl)c2)on1,-10,-11,2,3,-7,9
Cc1onc(-c2ccccc2)c1C(=O)Nc1ccccc1N1CCOCC1,6,-3,7,-5,4,0
O=Cc1cc(OCc2ccccc2)ccc1[B-](F)(F)F,6,16,55*,-3,-6,-30
Cc1cc(=O)[nH]c(SCC(=O)Nc2cccc(Cl)c2F)n1,·,·,·,·,4,·
COc1ccc(N(C(=O)CCl)C(C(=O)NC2CCCCC2)c2cccnc2)cc1 (stereo unspecified),47,11,62*,70*,63*,9
Cn1cccc1CC(=O)NNC(=S)Nc1ccccc1Cl,-20,-10,58*,-2,-27,-8
COC(=O)[C@@H](Cc1ccccc1)N[C@H](/C=C/c1ccccc1)[C@@H](O)Cc1ccccc1,·,·,·,·,12,·
C[C@@H]1COc2cc(Br)ccc2S(=O)(=O)N1Cc1cn(Cc2ccc(Cl)cc2)nn1,·,·,·,·,-25,·
O=S(=O)(Nc1ccc(-c2csc(-c3ccccc3)n2)cc1)c1ccc(F)cc1,5,7,-3,8,4,16
COc1ccccc1C(=O)Nc1c[nH]c(=O)[nH]c1=O,-17,-3,52*,-6,-13,22
COc1cc(CN2CCCC(N3CCN(c4ccccc4C)CC3)C2)cc(Cl)c1O (stereo unspecified),9,-7,78*,-13,4,22
COc1cccc(/C=N/NC(=O)c2c(-c3ccccc3)noc2C)c1O,45,45,-3,54,34,88*
O=C(c1ccc(Cl)c(Cl)c1)N1CCC(Oc2cccnc2)CC1,·,·,·,·,-11,·
O=C(N/N=C/c1ccc(O)cc1O)c1ccc(CN2C(=O)c3cccc4cccc2c34)cc1,45,65,50*,68*,37,94*
O=C(CC(c1ccc(F)cc1)c1ccco1)N1CCCC1 (stereo unspecified),-2,-8,-6,-1,17,6
O=C(CCN1CCOCC1)c1ccc(N2CCCCC2)cc1,11,32,2,24,63*,-7
COC(=O)[C@H](Cc1ccccc1)N1CC(N2CCCC2)CS1(=O)=O (stereo partly specified),·,·,·,·,24,·
C=CCN1C(=O)[C@@H](CC(=O)NCC2CCCCC2)[C@]2(C(=O)OCC)CCCCC/C=C/12,·,·,·,·,-21,·
COC(=O)[C@]12CCCCC=C1N(Cc1ccc(OC)cc1)C(=O)[C@@H]2CC(=O)NCc1ccc(OC)c(OC)c1,·,·,·,·,17,·
CCCCCc1ccc(OCCCC[n+]2ccc(C)cc2)c(CCCCC)c1,-1,42,20,12,-17,84
CCc1ccc(/C=C2\SC(=S)N(CCCC(=O)NC3=NCCS3)C2=O)cc1,11,2,46*,13,55*,49
